# According to article PMC7862700, “An all-to-all approach to the identification of sequence-specific readers for epigenetic DNA modifications on cytosine”:
# Key:
# Assay in all cases: DAPPL (digital affinity profiling via proximity ligation, sequencing); 10 mM Tris-HCl pH 7.5, 50 mM NaCl, 1 mM DTT, 4% glycerol, room temperature, 30 min; GST-TFs on glutathione beads, 16-mer random dsDNA library, 0.1% formaldehyde crosslink after washing; high values mean tight binding
# Settings in all cases: protein: recombinant; tags: N-terminal GST; dsDNA, one strand shown
# FLI1 = molecular target: T1, FLI1 (Homo sapiens, UniProt Q01543 1-452)
# T1 sequence: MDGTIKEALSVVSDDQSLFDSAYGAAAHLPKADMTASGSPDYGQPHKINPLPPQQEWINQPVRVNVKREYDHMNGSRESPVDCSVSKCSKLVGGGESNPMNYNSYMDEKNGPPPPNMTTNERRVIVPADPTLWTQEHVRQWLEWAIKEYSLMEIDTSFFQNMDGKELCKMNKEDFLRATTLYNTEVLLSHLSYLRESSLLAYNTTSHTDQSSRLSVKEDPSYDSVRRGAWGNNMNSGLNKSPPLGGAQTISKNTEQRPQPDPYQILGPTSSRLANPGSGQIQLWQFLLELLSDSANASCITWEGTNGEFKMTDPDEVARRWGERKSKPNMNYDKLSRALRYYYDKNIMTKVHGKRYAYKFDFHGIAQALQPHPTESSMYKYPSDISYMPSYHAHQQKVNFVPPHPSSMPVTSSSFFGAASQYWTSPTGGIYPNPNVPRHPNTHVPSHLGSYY
# Summary of the method: (§1)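 Human transcription factors fused to GST were expressed in yeast, captured on glutathione beads, given DNA barcodes and pooled with a GST-only negative control. Pools were incubated with 200 nmole of a 16-mer random double-stranded DNA library in Tris/NaCl/DTT/glycerol buffer at room temperature for 30 min. They were then washed, crosslinked with 0.1% formaldehyde, proximity-ligated (BsaI/T4 ligase, 1 h, 37 °C), PCR-amplified and sequenced on an Illumina NextSeq500. Binding signal is each 6-mer's read frequency for a factor divided by its frequency for the GST control.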
# ELK1 = molecular target: T2, ELK1 (Homo sapiens, UniProt P19419 1-428)
# T2 sequence: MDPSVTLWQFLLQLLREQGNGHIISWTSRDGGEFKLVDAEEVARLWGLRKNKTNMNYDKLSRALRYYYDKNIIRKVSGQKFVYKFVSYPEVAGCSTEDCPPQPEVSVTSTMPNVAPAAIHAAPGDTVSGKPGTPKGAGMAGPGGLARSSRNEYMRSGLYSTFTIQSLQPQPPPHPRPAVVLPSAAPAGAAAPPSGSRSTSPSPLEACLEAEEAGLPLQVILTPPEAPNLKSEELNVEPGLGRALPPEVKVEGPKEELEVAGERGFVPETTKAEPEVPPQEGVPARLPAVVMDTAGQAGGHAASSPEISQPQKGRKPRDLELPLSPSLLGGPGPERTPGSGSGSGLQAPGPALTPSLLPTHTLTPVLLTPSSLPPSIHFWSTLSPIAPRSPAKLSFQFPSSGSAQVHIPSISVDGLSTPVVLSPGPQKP
# Summary of the method: as §1
# GABPA = molecular target: T3, GABPA (Homo sapiens, UniProt Q06546 1-454)
# T3 sequence: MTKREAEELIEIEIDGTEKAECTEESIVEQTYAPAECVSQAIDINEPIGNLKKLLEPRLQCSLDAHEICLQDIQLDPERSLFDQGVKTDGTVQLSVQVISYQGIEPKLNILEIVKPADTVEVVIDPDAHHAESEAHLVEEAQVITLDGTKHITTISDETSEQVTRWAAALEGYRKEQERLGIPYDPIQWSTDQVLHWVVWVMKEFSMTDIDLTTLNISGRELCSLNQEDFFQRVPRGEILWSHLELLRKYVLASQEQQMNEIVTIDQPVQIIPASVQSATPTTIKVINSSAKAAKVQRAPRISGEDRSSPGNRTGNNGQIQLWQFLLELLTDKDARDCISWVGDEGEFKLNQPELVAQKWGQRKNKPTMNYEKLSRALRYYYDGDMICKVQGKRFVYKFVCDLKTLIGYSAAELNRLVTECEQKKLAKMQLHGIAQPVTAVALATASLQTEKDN
# Summary of the method: as §1
# ERG = molecular target: T4, ERG (Homo sapiens, UniProt P11308 1-479)
# T4 sequence: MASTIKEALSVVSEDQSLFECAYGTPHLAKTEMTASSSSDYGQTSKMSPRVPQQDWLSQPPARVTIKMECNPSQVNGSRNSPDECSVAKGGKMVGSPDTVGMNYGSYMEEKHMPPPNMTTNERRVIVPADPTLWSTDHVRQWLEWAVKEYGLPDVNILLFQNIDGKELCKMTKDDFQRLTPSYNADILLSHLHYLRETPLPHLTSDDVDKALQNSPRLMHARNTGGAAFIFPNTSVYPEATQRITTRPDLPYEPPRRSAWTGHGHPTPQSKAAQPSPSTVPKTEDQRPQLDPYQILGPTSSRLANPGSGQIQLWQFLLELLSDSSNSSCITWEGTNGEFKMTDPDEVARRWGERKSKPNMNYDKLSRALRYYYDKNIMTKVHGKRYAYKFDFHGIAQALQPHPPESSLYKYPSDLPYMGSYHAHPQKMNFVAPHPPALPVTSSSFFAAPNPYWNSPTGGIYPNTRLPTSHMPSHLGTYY
# Summary of the method: as §1
# ELF1 = ELF1 (Homo sapiens, UniProt P32519 1-619)
# Summary of the method: as §1
# EHF = molecular target: T5, EHF (Homo sapiens, UniProt Q9NZC4 1-300)
# T5 sequence: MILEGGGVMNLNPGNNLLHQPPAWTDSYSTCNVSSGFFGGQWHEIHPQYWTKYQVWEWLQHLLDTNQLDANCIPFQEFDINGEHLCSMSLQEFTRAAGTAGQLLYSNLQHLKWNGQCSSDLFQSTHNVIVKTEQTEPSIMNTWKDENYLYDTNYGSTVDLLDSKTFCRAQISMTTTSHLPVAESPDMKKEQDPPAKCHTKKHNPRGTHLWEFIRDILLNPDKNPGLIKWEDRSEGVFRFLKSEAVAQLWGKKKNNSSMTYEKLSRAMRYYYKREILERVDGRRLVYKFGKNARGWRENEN
# Summary of the method: as §1
# SPI1 = SPI1 (Homo sapiens, UniProt P17947 1-270)
# Summary of the method: as §1
# SPIB = SPIB (Homo sapiens, UniProt Q01892 1-262)
# Summary of the method: as §1
# ELK3 = molecular target: T6, ELK3 (Homo sapiens, UniProt P41970 1-407)
# T6 sequence: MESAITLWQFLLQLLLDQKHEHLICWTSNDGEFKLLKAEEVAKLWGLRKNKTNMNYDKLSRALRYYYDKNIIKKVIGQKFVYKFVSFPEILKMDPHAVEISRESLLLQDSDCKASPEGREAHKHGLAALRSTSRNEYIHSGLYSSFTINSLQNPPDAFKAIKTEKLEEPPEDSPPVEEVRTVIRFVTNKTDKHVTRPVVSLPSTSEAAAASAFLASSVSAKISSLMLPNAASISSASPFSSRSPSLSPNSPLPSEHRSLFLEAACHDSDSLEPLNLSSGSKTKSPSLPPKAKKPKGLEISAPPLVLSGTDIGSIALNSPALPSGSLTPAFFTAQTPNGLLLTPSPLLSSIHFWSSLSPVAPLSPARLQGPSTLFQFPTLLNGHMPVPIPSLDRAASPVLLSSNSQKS
# Summary of the method: as §1
# FEV = molecular target: T7, FEV (Homo sapiens, UniProt Q99581 1-238)
# T7 sequence: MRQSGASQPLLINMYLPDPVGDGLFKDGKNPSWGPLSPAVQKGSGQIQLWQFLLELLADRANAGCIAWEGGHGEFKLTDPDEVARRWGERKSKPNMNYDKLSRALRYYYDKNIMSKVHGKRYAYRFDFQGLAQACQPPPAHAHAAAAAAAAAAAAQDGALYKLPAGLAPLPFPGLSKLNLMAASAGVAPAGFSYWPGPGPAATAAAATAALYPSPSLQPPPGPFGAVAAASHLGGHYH
# Summary of the method: as §1
# ETV5 = ETV5 (Homo sapiens, UniProt P41161 1-510)
# Summary of the method: as §1
# SPIC = molecular target: T8, SPIC (Homo sapiens, UniProt Q8N5J4 1-248)
# T8 sequence: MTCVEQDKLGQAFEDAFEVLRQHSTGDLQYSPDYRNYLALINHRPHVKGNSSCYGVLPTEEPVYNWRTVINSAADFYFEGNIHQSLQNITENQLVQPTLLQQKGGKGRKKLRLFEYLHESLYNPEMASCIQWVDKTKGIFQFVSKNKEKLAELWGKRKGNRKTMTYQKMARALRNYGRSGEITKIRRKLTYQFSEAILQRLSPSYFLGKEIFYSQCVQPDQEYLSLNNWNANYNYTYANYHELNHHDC
# Summary of the method: as §1
# ELF4 = ELF4 (Homo sapiens, UniProt Q99607 1-663)
# Summary of the method: as §1
# ELK4 = molecular target: T9, ELK4 (Homo sapiens, UniProt P28324-2 1-405)
# T9 sequence: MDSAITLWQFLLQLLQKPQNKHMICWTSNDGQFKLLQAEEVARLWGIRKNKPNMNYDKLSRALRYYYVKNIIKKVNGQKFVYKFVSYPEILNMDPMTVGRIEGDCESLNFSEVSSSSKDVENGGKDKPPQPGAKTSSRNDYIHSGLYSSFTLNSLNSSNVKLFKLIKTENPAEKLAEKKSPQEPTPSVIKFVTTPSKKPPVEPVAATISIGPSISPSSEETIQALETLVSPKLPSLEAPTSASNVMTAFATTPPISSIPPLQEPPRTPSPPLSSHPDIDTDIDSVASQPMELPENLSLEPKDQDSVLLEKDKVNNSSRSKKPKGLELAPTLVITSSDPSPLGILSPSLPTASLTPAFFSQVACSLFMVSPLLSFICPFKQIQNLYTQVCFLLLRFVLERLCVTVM
# Summary of the method: as §1
# ETV2 = molecular target: T10, ETV2 (Homo sapiens, UniProt O00321 1-342)
# T10 sequence: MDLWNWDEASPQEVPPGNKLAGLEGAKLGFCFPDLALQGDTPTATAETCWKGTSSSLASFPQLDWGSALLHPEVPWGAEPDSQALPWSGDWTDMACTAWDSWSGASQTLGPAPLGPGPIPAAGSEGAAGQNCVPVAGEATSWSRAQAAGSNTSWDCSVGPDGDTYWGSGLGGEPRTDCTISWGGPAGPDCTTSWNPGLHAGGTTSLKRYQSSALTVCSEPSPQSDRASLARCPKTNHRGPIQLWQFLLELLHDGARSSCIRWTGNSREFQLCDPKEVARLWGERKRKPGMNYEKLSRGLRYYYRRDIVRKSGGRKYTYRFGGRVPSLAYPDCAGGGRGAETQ
# Summary of the method: as §1
# ELF3 = molecular target: T11, ELF3 (Homo sapiens, UniProt P78545 1-371)
# T11 sequence: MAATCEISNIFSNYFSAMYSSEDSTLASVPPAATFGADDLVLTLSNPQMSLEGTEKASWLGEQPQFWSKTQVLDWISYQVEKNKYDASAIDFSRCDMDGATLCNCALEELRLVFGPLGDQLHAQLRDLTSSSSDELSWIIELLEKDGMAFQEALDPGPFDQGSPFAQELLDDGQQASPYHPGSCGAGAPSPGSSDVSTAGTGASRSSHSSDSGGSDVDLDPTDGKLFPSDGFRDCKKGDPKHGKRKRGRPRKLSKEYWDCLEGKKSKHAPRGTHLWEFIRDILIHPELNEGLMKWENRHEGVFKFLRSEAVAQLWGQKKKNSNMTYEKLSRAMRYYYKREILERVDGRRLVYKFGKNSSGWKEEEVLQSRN
# Summary of the method: as §1
# ETV1 = ETV1 (Homo sapiens, UniProt P50549 1-477)
# Summary of the method: as §1
# Chain of ETV5 (P41161 whole entry): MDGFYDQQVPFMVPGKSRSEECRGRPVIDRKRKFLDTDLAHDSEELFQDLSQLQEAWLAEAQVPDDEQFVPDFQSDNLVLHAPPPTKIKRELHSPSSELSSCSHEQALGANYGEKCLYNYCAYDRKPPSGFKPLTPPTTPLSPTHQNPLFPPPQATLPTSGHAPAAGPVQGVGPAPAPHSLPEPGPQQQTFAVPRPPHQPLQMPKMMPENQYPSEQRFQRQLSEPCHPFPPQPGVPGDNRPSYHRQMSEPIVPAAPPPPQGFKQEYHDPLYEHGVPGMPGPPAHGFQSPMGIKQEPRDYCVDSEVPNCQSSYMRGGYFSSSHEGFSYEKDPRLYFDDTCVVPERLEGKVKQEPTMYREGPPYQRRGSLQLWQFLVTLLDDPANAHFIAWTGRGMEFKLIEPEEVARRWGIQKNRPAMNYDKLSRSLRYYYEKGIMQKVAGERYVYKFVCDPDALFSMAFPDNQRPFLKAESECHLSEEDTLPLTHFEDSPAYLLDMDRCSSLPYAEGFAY
# Chain of ELF1 (P32519 whole entry): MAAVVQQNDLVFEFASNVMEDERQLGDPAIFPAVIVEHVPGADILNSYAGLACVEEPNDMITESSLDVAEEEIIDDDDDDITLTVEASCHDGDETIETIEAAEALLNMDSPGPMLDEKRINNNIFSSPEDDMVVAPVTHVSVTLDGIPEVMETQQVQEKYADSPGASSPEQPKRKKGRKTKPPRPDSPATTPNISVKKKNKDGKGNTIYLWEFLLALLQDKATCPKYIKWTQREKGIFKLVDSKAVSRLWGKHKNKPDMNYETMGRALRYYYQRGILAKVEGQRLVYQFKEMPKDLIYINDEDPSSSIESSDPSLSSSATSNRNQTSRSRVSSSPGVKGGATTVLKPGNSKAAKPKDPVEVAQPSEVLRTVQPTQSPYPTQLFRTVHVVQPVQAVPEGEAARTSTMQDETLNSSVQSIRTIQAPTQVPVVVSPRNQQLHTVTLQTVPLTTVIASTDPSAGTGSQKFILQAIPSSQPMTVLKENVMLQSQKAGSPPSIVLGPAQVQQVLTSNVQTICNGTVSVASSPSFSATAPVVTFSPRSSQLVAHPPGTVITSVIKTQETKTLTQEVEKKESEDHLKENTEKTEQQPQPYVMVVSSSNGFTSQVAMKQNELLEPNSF
# Chain of SPIB (Q01892 whole entry): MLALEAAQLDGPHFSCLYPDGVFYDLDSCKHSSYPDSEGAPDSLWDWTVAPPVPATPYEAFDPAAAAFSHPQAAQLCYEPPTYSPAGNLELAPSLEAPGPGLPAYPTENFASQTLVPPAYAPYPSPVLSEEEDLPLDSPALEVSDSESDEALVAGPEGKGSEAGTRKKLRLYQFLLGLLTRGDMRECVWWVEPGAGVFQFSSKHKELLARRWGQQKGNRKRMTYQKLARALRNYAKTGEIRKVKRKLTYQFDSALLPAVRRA
# Chain of ETV1 (P50549 whole entry): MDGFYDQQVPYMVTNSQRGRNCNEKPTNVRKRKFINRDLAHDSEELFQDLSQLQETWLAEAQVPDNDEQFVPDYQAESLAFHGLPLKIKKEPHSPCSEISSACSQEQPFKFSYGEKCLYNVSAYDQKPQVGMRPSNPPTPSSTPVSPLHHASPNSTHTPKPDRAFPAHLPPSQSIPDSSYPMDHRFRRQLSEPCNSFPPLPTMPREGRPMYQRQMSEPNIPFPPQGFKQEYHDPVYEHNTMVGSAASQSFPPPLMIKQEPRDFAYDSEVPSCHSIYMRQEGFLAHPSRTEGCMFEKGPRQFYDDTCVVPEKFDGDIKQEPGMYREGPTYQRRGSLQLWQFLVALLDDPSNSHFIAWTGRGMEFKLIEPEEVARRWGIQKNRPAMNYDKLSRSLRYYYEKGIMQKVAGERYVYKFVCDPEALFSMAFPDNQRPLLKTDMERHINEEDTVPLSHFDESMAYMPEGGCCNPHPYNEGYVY
# Chain of ELF4 (Q99607 whole entry): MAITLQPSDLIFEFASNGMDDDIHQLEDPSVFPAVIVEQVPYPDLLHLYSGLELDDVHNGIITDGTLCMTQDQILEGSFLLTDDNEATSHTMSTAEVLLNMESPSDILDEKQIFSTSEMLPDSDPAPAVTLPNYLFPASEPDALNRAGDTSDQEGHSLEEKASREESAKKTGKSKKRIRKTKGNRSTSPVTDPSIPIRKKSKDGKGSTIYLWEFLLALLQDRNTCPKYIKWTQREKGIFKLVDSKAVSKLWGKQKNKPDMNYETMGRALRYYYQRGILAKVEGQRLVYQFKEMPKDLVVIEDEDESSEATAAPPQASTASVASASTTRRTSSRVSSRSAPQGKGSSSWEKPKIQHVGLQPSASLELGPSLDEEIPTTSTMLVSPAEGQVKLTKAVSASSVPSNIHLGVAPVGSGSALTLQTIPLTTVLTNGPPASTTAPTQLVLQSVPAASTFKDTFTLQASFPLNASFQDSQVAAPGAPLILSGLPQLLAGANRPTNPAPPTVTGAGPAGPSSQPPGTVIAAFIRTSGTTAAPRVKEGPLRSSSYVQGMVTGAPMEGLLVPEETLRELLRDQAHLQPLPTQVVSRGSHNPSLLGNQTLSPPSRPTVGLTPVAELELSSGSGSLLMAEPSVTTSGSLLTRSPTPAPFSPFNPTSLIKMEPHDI
Sequence,binding signal (FLI1),binding signal (ELK1),binding signal (GABPA),binding signal (ERG),binding signal (ELF1),binding signal (EHF),binding signal (SPI1),binding signal (SPIB),binding signal (ELK3),binding signal (FEV),binding signal (ETV5),binding signal (SPIC),binding signal (ELF4),binding signal (ELK4),binding signal (ETV2),binding signal (ELF3),binding signal (ETV1)
TGAACC,"1.17 fold enrichment (6-mer frequency, TF over GST control)","1.25 fold enrichment (6-mer frequency, TF over GST control)","1.17 fold enrichment (6-mer frequency, TF over GST control)","1.1 fold enrichment (6-mer frequency, TF over GST control)","1.15 fold enrichment (6-mer frequency, TF over GST control)","1.16 fold enrichment (6-mer frequency, TF over GST control)","1.15 fold enrichment (6-mer frequency, TF over GST control)","1.15 fold enrichment (6-mer frequency, TF over GST control)","1.12 fold enrichment (6-mer frequency, TF over GST control)","1.12 fold enrichment (6-mer frequency, TF over GST control)","1.21 fold enrichment (6-mer frequency, TF over GST control)","1.1 fold enrichment (6-mer frequency, TF over GST control)","1.15 fold enrichment (6-mer frequency, TF over GST control)","1.19 fold enrichment (6-mer frequency, TF over GST control)","1.01 fold enrichment (6-mer frequency, TF over GST control)","1.12 fold enrichment (6-mer frequency, TF over GST control)","1.2 fold enrichment (6-mer frequency, TF over GST control)"
CGGATA,"1.15 fold enrichment (6-mer frequency, TF over GST control)","1.27 fold enrichment (6-mer frequency, TF over GST control)","1.09 fold enrichment (6-mer frequency, TF over GST control)","1.5 fold enrichment (6-mer frequency, TF over GST control)","1.16 fold enrichment (6-mer frequency, TF over GST control)","1.19 fold enrichment (6-mer frequency, TF over GST control)","1.1 fold enrichment (6-mer frequency, TF over GST control)","1.15 fold enrichment (6-mer frequency, TF over GST control)","1.33 fold enrichment (6-mer frequency, TF over GST control)","2.83 fold enrichment (6-mer frequency, TF over GST control)","1.34 fold enrichment (6-mer frequency, TF over GST control)","1.2 fold enrichment (6-mer frequency, TF over GST control)","1.03 fold enrichment (6-mer frequency, TF over GST control)","1.16 fold enrichment (6-mer frequency, TF over GST control)","1.23 fold enrichment (6-mer frequency, TF over GST control)","1.31 fold enrichment (6-mer frequency, TF over GST control)","1.26 fold enrichment (6-mer frequency, TF over GST control)"
